Shown is part of a subset that was picked to be rich in hits.
Tgondii IFNg – T. gondii growth inhibition under IFN-gamma. Toxoplasma gondii growth in IFN-gamma-treated host cells; hits give low values. activity change, negative = inhibition, % (no concentration beside the values). 69,000 compounds, 3.8% hits; in the data active = activity change below about -70%, passing the limit was not always enough;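 also: host cells are HeLa cells infected with Toxoplasma gondii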
The depositor's hits bear a star; i = inactive; ! = repeats disagree.

SMILES	Tgondii IFNg
O=C(Nc1ccc(F)cc1F)c1c(O)c2cccnc2n(Cc2ccccc2)c1=O	-22
Cc1c(Cl)cccc1NC(=O)c1cc2cccnc2n(Cc2ccc(F)cc2)c1=O	146
CCc1ccccc1NC(=O)N1Cc2ccccc2-n2cccc2C12CCN(C(C)=O)CC2	56
O=C(c1cccc(Cl)c1)C1CCCN(C2CCCCC2)C1 (stereo not drawn)	-3
c1ccc(CN2C[C@H]3OCCN(CC4CCCO4)[C@H]3C2)nc1 (stereo partly drawn)	38
Cc1ccc2c(c1)Cc1c(C(=O)NN3CCCCC3)nn(-c3ccc(Cl)cc3Cl)c1-2	-75*!
CC(=O)O[C@@H]1CC2C(C)(C)C(=O)C=C[C@]2(C)C2CC[C@]3(C)C(=CC(=O)O[C@H]3c3ccoc3)[C@@]21C (stereo partly drawn)	-88*
CN1C2CCC1CC(OC(=O)CNC1CCCCC1)C2 (stereo not drawn)	-5
CC(C)CN1CCC2(COCc3cnc(N(C)C)nc32)C1 (stereo not drawn)	6
C/C=C(\C)C(=O)N[C@@H](c1ccccc1)[C@@H](O)C(=O)O[C@H]1C[C@@]2(O)[C@@H](OC(=O)c3ccccc3)[C@@H]3[C@]4(OC(C)=O)CO[C@@H]4C[C@H](O)[C@@]3(C)C(=O)[C@H](OC(C)=O)C(=C1C)C2(C)C	-89*
O=C(Nc1ccc2c(c1)OCCO2)c1c(O)c2cccnc2n(Cc2ccccc2)c1=O	211
Cc1ccnc(-n2cccc2CN2[C@@H]3CC[C@H]2CN(C)C(=O)C3)c1	4
O=C(COc1cccnc1)NC1CCN(CC2(c3ccc(Cl)cc3)CCC2)CC1	-19
c1cncc(CN2CCCC23CCCC3)c1	-1
O=C(Nc1ccc(F)c(Cl)c1)c1c(O)c2cccnc2n(Cc2ccccc2)c1=O	-27
CCN(CC)Cc1ccc(C(=O)N(C)c2nc3c(s2)C2CCC(C3)N2C)o1 (stereo not drawn)	-10
CC(O)CN1C[C@H]2CCC[C@@H](CNc3ncccn3)[C@@H]2C1 (stereo partly drawn)	14
CN1CC2C[C@@]2(NC(=O)c2cccc(F)c2)C1 (stereo partly drawn)	1
Cn1cccc1CN1CC2(CCN(Cc3cccnc3)C2)C1	-11
CCOc1ccc(C2NCCc3[nH]cnc32)cn1 (stereo not drawn)	4
Fc1ccc(C(OCCN2CCN(C/C=C/c3ccccc3)CC2)c2ccc(F)cc2)cc1	-81*!
O=C(Nc1ccccc1F)c1c(O)c2cccnc2n(Cc2ccccc2)c1=O	42
Cc1ccc(F)cc1NC(=O)c1c(O)c2cccnc2n(Cc2ccccc2)c1=O	68
Cc1ccc(CN2C[C@H]3COC[C@@]3(COCc3cccnc3)C2)o1	-3
O=C(NCC1CCCO1)c1cc2cccnc2n(Cc2ccc(F)cc2)c1=O (stereo not drawn)	-34
SMILES	Tgondii IFNg
O=C(NCC1CCC2(CCNCC2)O1)C1CC1 (stereo not drawn)	-65
COCCN1CCN(C2CCOC2)Cc2cccnc21 (stereo not drawn)	-13
O=C(Nc1cccc(Cl)c1)OC1CN2CCC1CC2 (stereo not drawn)	-78*
O=C(NCc1ccco1)c1c(O)c2cccnc2n(Cc2ccccc2)c1=O	-99*
C[C@]12CC[C@H]3[C@@H](CCC4=CC(=O)CC[C@@H]43)[C@@H]1CC[C@@H]2O	-76*
CCOc1c(CNCCc2c[nH]c3ccccc23)cccc1OC	-44
Cc1nc(CN2C[C@@H]3CN(Cc4c(C)noc4C)C[C@H]3C2=O)cs1	-5
CCO[C@@H]1CC2CC1CN2Cc1cnn(C)c1 (stereo partly drawn)	84
CC(C)=CCCC1(C)C=Cc2c(O)c3c(c(CC=C(C)C)c2O1)OC12C(=CC4CC1C(C)(C)OC2(CC=C(C)C(=O)O)C4=O)C3=O (stereo not drawn)	-69
CCc1ccc(CN2CCC3(CCNCC3)C2)nc1	38
COc1ncccc1CN1CC[C@@H]2C[C@H](c3n[nH]c(C)n3)O[C@H]2C1	-44
C[C@]12CC[C@H](O)C[C@H]1CC[C@@H]1[C@@H]2CC[C@]2(C)[C@@](O)(c3ccoc3)CC[C@]12O	-3
CCCCCCC(C)(C)c1ccc(C2CC(O)CCC2CCCO)c(O)c1 (stereo not drawn)	-79*
COCc1cncc2c1CCN(Cc1ccncc1)C2	-40
COCC(C)NC(=O)c1cc2cccnc2n(Cc2ccccc2)c1=O (stereo not drawn)	41
N#Cc1cccc(NC2COC3(CCCN(CC(=O)O)C3)C2)n1 (stereo not drawn)	59
CCn1nc(C)c(NC(=O)CN2C[C@H]3C[C@@H](C2)c2cccc(=O)n2C3)c1C	0
Fc1cnc(NC2COC3(CCN(Cc4ccccc4)C3)C2)nc1 (stereo not drawn)	-5
CN1CCC2(CC1)NC(=O)CC2c1ccccc1 (stereo not drawn)	99
Cc1ccc(NC(=O)c2c(O)c3cccnc3n(Cc3ccccc3)c2=O)cc1F	30
Cc1noc(C)c1CN1CC[C@@H]2C[C@H](C(=O)N(C)C)O[C@@H]2C1	-19
COc1cc2c3cc1Oc1cc(ccc1O)C[C@@H]1c4c(cc(OC)c(O)c4Oc4ccc(cc4)C[C@H]3N(C)CC2)CCN1C	-94*
O=C(NCc1ccc(Cl)cc1)c1cc2cccnc2n(Cc2ccccc2)c1=O	-66
c1ccc(CN2CCOC3(CCN(c4ncccn4)CC3)C2)cc1	1
CCCN1CCC[C@@H]2Cc3[nH]ncc3C[C@H]21	-73*
SMILES	Tgondii IFNg
CN1CC2(CCN(CC(=O)NCc3ccccn3)C2)OC1=O (stereo not drawn)	-3
O=C1CC[C@@]2(O)[C@H]3Cc4ccc(O)c5c4[C@@]2(CCN3CC2CC2)[C@H]1O5	-8
CO[C@H]1[C@H](O)[C@@H](O[C@H]2CC[C@]3(C=O)C4CC[C@]5(C)[C@@H](C6=CC(=O)OC6)CC[C@]5(O)C4CC[C@@H]3C2)O[C@@H](C)[C@@H]1O (stereo partly drawn)	-83*
CC(=O)OC1CN2CCC1CC2 (stereo not drawn)	12
C[C@]12CCC(=O)C=C1CCC1C2CC[C@@]2(C)C1CC[C@@H]2O (stereo partly drawn)	-88*
COCCN1CCN(Cc2nccs2)Cc2cccnc21	204
COc1ccccc1[C@H]1CN(c2nccnc2C)[C@@H]2C3CCN(CC3)[C@H]12	6
CC(NC(=O)c1cc2cccnc2n(Cc2ccccc2)c1=O)c1ccccc1 (stereo not drawn)	-91*
N#Cc1ccccc1NC(=O)c1cc2cccnc2n(Cc2ccc(Cl)cc2)c1=O	-8
O=C(c1ccnnc1)N1C[C@H]2CN(Cc3ccccc3)C[C@H]2C1	-35
Cc1ccc(NC(=O)c2cc3cccnc3n(Cc3ccccc3F)c2=O)cc1C	74
COC(=O)C1(CC(=O)N2CCOCC2)C(=O)CC2CCC1N2Cc1ccc(F)cc1 (stereo not drawn)	14
CC(NC(=O)c1cc2cccnc2n(Cc2ccccc2F)c1=O)c1ccccc1 (stereo not drawn)	18
c1cncc(OC[C@@]23COC[C@@H]2CN(Cc2cccs2)C3)c1	-40
Cc1ccc(CN2CCN(CC3CC3)c3ncccc3C2)s1	0
Cc1ccccc1NC(=O)c1cc2cccnc2n(Cc2ccc(Cl)cc2)c1=O	115
CC(=O)N1C[C@H]2CN(CC3CC3)C[C@@H]2c2ccccc21	i
COc1ccccc1[C@@H]1CN(C(=O)c2cc(=O)[nH]c(=O)[nH]2)[C@@H]2C3CCN(CC3)[C@@H]21	6
O=C(NCc1c(F)cccc1F)c1cc2cccnc2n(Cc2ccccc2F)c1=O	102
CN(Cc1ccncc1)C1CCC[C@@H]2CNC[C@@H]12 (stereo partly drawn)	16
O=C(c1cscn1)N1CC2CN(Cc3ccccn3)CC2C1 (stereo not drawn)	-2
O=C(CCC(F)(F)F)N1CCCC2(CCNC2)C1 (stereo not drawn)	-1
O=C(NCc1ccccc1)c1c(O)c2cccnc2n(Cc2ccccc2)c1=O	-116*

Screening results deposited in PubChem by Broad Institute.
